# Data reported in PubChem BioAssay (NCATS).
# Inconclusive results are not listed. Values without a mark were called inactive. Active and inactive are the calls of the source. The call rests on the fitted dose curve; in most records, active means well fitted inhibition curve with a large enough effect; inconclusive means small, poorly fitted or top-dose-only effect; inactive means flat fitted curve, though single readings scatter.
# System: CRL-7250
# Test: Cytotoxic Profiling of Annotated Libraries Using Quantitative High-Throughput Screening (AID 1296008); further: nearly all actives have a fitted effect of over 60% in size
# Conditions: Five cell lines viability, CellTiter-Glo ATP luminescence, 48-72 h; max response: stronger effect = lower value
# Summary of the method: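 Cells exposed to compounds for 48 or 72 hr at 37 degrees Celsius. Viability read as ATP-coupled luminescence with CellTiter-Glo after 10 min at room temperature.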
# On the % scale 0 is the no-effect control and ±100 the full control effect; potency means the concentration at half of the fitted maximal effect.
SMILES,max response,outcome,Potency
CC1=CC(=O)CC(C)(CO)C1(O)/C=C/C(C)O[C@@H]1O[C@H](CO)[C@@H](O)[C@H](O)[C@H]1O (some centres undefined),-0.153%,,
Cc1cc(Cl)ccc1COc1ccnn1-c1cc(C(=O)O)ccn1,0.791%,,
C=C(C)C1CCC2(C(=O)O[C@@H]3O[C@H](CO[C@@H]4O[C@H](CO)[C@@H](O)[C@H](O)[C@H]4O)[C@@H](O)[C@H](O[C@@H]4O[C@@H](C)[C@H](O)[C@@H](O)[C@H]4O)[C@H]3O)CCC3(C(=O)O)C(CCC4C5(C)CCC(O)C(C)(C)C5CCC43C)C12 (some centres undefined),,inactive,
Nc1ncnc2c([C@@H]3N[C@H](CO)[C@@H](O)[C@H]3O)c[nH]c12,-1.11%,,
COc1cc2c(NC3CCN(CC4CCCCC4)CC3)nc(N3CCCN(C(C)C)CC3)nc2cc1OCCCN1CCCCC1,,,4610 nM (active)
CC[C@H](CO)Nc1nc(NCc2ccc(-c3ccccn3)cc2)c2ncn(C(C)C)c2n1,,,92 nM (active)
CCNCc1nc2c(N)nc3ccccc3c2n1CC(C)(C)O,,inactive,
COC(=O)C1=CO[C@@H](O[C@@H]2O[C@H](CO)[C@@H](O)[C@H](O)[C@H]2O)[C@H]2[C@@H]1CC(OC)O[C@@H]2C (some centres undefined),,inactive,
COc1c2c(c(C)c3c1C(=O)OC3)OC1(C)CC(O)C34OC(OC)(CC(OC(C)=O)C3(C)C1C2)OC4(C)C (centres undefined),,inactive,
CNC(=O)c1cccc(-c2ccc3c(N4CCOC[C@@H]4C)nc(N4CCOC[C@@H]4C)nc3n2)c1,,,580 nM (active)
CCc1cnn2c(NCc3ccc[n+]([O-])c3)cc(N3CCCCC3CCO)nc12 (centres undefined),,,4.6 nM (active)
CC1CC(O)C2(OC1=O)OC1C(O)C3C4CCC5CC(OC6OC(CO)C(O)C(O)C6OC6OC(C)C(O)C(O)C6O)CCC5(C)C4CCC3(C)C1C2C (centres undefined),-9.09%,,
COC(=O)c1ccccc1O[C@@H]1O[C@H](CO)[C@@H](O)[C@H](O)[C@H]1O[C@@H]1O[C@@H](C)[C@H](O)[C@@H](O)[C@H]1O,,inactive,
CC1CCC23COC(=O)C2=CC(O)CC3C1(C)CCC1=CC(O)OC1=O (centres undefined),-0.17%,,
COc1cc2oc(-c3ccc(O)cc3O)cc2c(OC)c1CC=C(C)C,-1.99%,,
CCNC(=O)Nc1ncc(-c2cc(-c3c(C)cc(OC)cc3C)nc(-c3cnccn3)n2)s1,-11.4%,,
CO[C@@H](C)Cn1c(=O)n(C)c2cnc3ccc(-c4cncc(C(C)(C)O)c4)cc3c21,,,82 nM (active)
C=C1CCC2C(C)(C)CCC[C@]2(C)[C@H]1C/C=C(\CO)C(=O)C(=O)O (some centres undefined),-8.85%,,
C[C@@H]1CCC/C=C/[C@H]2CC(=O)C[C@@H]2[C@@H](O)/C=C/C(=O)O1,-3.74%,,
CC(=O)OC1C(=O)C2(C)C(O)CC3OCC3(OC(C)=O)C2C(OC(=O)c2ccccc2)C2(O)CC(OC(=O)C(O)C(NC(=O)c3ccccc3)c3ccccc3)C(C)=C1C2(C)C (centres undefined),,,58 nM (active)
CC(=O)C12OC(C)(C)OC1CC1C3CCC4=CC(=O)C=CC4(C)C3(F)C(O)CC12C (centres undefined),-7.35%,,
CC1(C)CC2C=C(C(=O)O)C3COC(=O)C(O)(CO)C23C1 (centres undefined),-19.1%,,
Cc1cc(Nc2ncc3cc(-c4c(Cl)cccc4Cl)c(=O)n(C)c3n2)ccc1F,,,1840 nM (active)
CNC(=O)c1ccccc1Nc1nc(Nc2ccc(N3CCNCC3)cc2)ncc1Cl,,,92 nM (active)
O=C(O)c1cccc(S(=O)(=O)N2CCc3ccccc3C2)c1,0.0752%,,
CO[C@H]1/C=C/[C@@](C)(O)/C=C/C(=O)O[C@H](C)[C@@H](C)CC/C=C/1C,-17.6%,,
COc1cc2ncnc(Nc3ccc(O)cc3)c2cc1OC,,inactive,
C[C@@H]1C[C@@H](O)[C@@]23CO[C@@H](O)[C@@H]2CCC[C@@H]3[C@@]12C[C@@H](c1ccoc1)OC2=O,0.0668%,,
C=C[C@H]1[C@H](O[C@@H]2O[C@H](CO)[C@@H](O)[C@H](O)[C@H]2O)OC=C(C(=O)OC)[C@H]1C[C@@H]1c2cc(O)c(O)cc2CCN1C(C)=O,-23.5%,,
